Source: PubChem
Most compounds without a hit are left out; they make up all but 4.4% or so of the library.
SUMO Mot1 rescue – SUMOylation pathway inhibition by Mot1-301 growth rescue; AID 2716; S. cerevisiae Mot1-301 growth rescue, ATP luminescence, 38.5C; percent above DMSO median, 100 means doubled; growth rescue, % at 18.8 µM; 1% of 320,000 active;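 active = every valid replicate shows activation above 250% relative to neutral control wells; inactive = the rest, any valid replicate at or below 250%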;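 note: OY570 slx delta 5 strain wells were the positive control but not used for scaling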
PfHsp90 set2 – growth inhibition of yeast expressing Plasmodium Hsp90 | S. cerevisiae expressing PfHsp90, BacTiter-Glo ATP, 48 h; yeast lacking PDR1 and PDR3 efflux regulators | 0.32% of 310,000 active | inhibition, % at 9.4 µM;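 active = every replicate shows inhibition above about 80%, whatever the replicate mean, limit read from the data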;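 note: 0% = DMSO neutral controls and 100% = 20 µM radicicol positive controls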
tim10-1 inh – inhibits growth of tim10-1 mutant yeast. inhibition, % at 20 µM. 2.2% of 330,000 active. S. cerevisiae tim10-1 ts strain growth, BacTiter-Glo, 24 h;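 active = inhibition of at least 40%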;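 note: mutant grown at 25 °C; 0% = DMSO wells with yeast and 100% = wells holding no yeast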
tim23-1 inh – tim23-1 yeast growth inhibition; 1.3% of 330,000 active; AID 463212; S. cerevisiae tim23-1 growth, BacTiter-Glo luminescence, 24 h; inhibition, % at 20 µM;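 active = growth inhibition of the mutant yeast at or above 50%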;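 note: temperature-sensitive mutant grown at 25 °C; plate controls were DMSO-treated mutant yeast for no effect and medium wells lacking yeast for full effect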
TIM10 inh – TIM10 yeast growth inhibition; S. cerevisiae TIM10 strain growth, BacTiter-Glo luminescence, 24 h; 1.4% of 330,000 active; inhibition, % at 10 µM;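 active = inhibition of 40% or more at the single tested concentration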;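 note: wild-type TIM10 isogenic control strain grown at permissive 25 °C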
TIM10 conf – confirmation of TIM10 yeast growth inhibitors | shares compounds with TIM10 inh | S. cerevisiae tim10 strain growth, BacTiter-Glo luminescence, 24 h | inhibition, % at 10 µM | 63% of 4,600 active | AID 463215;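 active = inhibition of yeast growth at or above a set limit in either of two replicates at 10 µM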;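 note: this counterscreen used the strain with wild-type TIM10; 0% = yeast with DMSO and 100% = medium wells lacking yeast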
An asterisk follows results filed as active; . = no result shown.

SMILES	SUMO Mot1 rescue	PfHsp90 set2	tim10-1 inh	tim23-1 inh	TIM10 inh	TIM10 conf
Cc1ccsc1/C=N/Nc1nc2ccccc2s1	7.3	-49.2	13.0	39.4	40.0*	44.5*
Cc1cc(/C=C2\NC(=S)N(C)C2=O)ccc1N1CCCC1	.	-19.1	30.2	-14.9	41.9*	40.1*
CCc1cc2cc(C)cc(C)c2nc1SCC(=O)N1CCN(C(=O)c2ccco2)CC1	-3.3	-2.7	3.1	19.6	-7.7	.
O=C(CNC(=O)C1CCCCC1)Nc1cc(Cl)cc(Cl)c1	10.9	-137.2	14.8	3.8	40.7*	8.3
CCOC(=O)N1CCN(C(=O)CN(c2ccc(C)cc2)S(=O)(=O)c2c(C)noc2C)CC1	24.8	-16.1	23.9	2.4	13.5	.
O=C1Nc2ccc(Br)cc2C12NNc1ccccc1O2 (stereo unspecified)	308.7*	105.9*	21.7	-19.9	45.5*	69.2*
C=CCn1c(SCc2ccc3nonc3c2)nnc1-c1cccs1	-0.5	-0.8	38.0	26.5	47.7*	25.6*
COc1cc(NC(=S)Nc2cccc(C)n2)cc(OC)c1OC	22.0	-7.3	37.1	17.3	46.7*	30.2*
O=C(Nc1ccc(S(=O)(=O)N2CCOCC2)cc1)c1ccc(Cl)s1	17.3	-0.8	36.0	32.5	40.9*	30.4
CCCCNC(=S)N/N=C/c1sccc1C	-0.7	-75.2	30.8	43.5	59.4*	46.6*
Cc1ccc(NC(=O)c2ccc3c(c2)OCO3)cc1Cl	6.7	-4.5	-27.1	47.7	41.8*	34.2*
Cc1cc2nc(C)n3c4ccccc4nc3n2n1	0.1	18.8	37.9	42.8	58.7*	44.9*
CCN(CC)c1ccc(/C=N/N2CCN(c3ccccn3)CC2)cc1	1.5	-27.1	19.4	23.8	17.2	.
O=C(CSc1ccc(-c2ccccc2)nn1)c1cccs1	0.2	-95.0	21.3	10.5	40.9*	16.2
Nc1ncnc2nc(SCC(=O)Nc3ccccc3F)[nH]c12	5.0	-12.4	-1.3	-2.0	-24.0	.
CCC(=O)N(Cc1cc(=O)[nH]c2ccccc12)c1ccccc1	-3.7	-14.2	11.6	5.0	3.0	.
CCOc1ccc(NC(=O)c2ccccc2OCC(=O)c2ccccc2)cc1	121.1	2.7	33.2	10.8	44.7*	28.2
Cc1cccc(NC(=O)c2cc([N+](=O)[O-])ccc2NCC2CCCO2)n1 (stereo unspecified)	2.7	-18.6	37.2	36.7	49.1*	42.7*
COc1ccc(-n2cnc3scc(-c4ccc(OC)c(OC)c4)c3c2=O)cc1	-2.3	-4.4	37.1	41.1	40.1*	-0.8
CCC(=O)NCCc1nc2cc(NC(=O)c3cccc([N+](=O)[O-])c3)ccc2n1C	16.5	4.4	17.9	8.0	-14.8	.
O=C(NNC(=S)NCc1ccc(Cl)cc1)c1ccc(Br)o1	8.8	0.9	9.5	0.9	16.7	.
O=C(CN1CCN(S(=O)(=O)c2ccc(F)cc2)CC1)Nc1ccc2c(c1)OCCO2	223.4	-28.9	-1.9	6.0	-10.6	.
CCn1cnc2cc(NCc3ccc(OC)cc3)ccc21	-20.3	-0.8	11.2	11.2	11.3	.
CC1CCC(NC(=O)COC(=O)C2=NN(c3ccccc3)C(=O)CC2)CC1 (stereo unspecified)	.	-2.3	-3.1	6.9	-0.2	.
CC(=O)n1cc(Nc2ccc([N+](=O)[O-])cc2)c2ccccc21	.	-5.5	3.6	-19.3	-20.4	.
SMILES	SUMO Mot1 rescue	PfHsp90 set2	tim10-1 inh	tim23-1 inh	TIM10 inh	TIM10 conf
CC(=O)c1cccc(S(=O)(=O)Nc2cccnc2)c1	5.1	1.0	3.1	-0.2	-5.9	.
CC(CNC(=O)c1ccc(OC2CCN(Cc3ccccn3)CC2)cc1)Oc1cccnc1 (stereo unspecified)	1.2	15.0	-16.0	-6.5	-2.2	.
Cc1ccsc1/C=N\NC(=O)c1ccc2c(c1)OCO2	118.6	.	0.1	35.2	42.6*	27.5
Cc1[nH]n(S(=O)(=O)Cc2ccccc2)c(=O)c1N=Nc1ccccc1Cl	1.9	6.4	36.6	45.0	41.4*	21.7
O=C(COC(=O)CC1CC2CCC1C2)Nc1ccc(F)cc1 (stereo unspecified)	12.6	25.5	27.0	30.7	43.3*	28.4
CCC(C)n1c(-c2ccco2)nc2nc3ccccc3nc21 (stereo unspecified)	12.9	.	28.3	35.8	46.4*	12.1
CC1(C)CC2CC(C)(CN2S(=O)(=O)c2ccc(N)cc2)C1 (stereo unspecified)	59.4	33.0	38.5	39.8	53.7*	28.5
COc1ccc(-c2cc(-c3ccc(OC)c(OC)c3)n[nH]2)c(O)c1	-13.4	7.4	36.8	44.2	46.6*	25.2
O=C(Nc1ccccc1)c1cccc(NC(=O)c2ccco2)c1	-6.7	3.2	10.6	46.4	34.5	.
CCOC(=O)c1c(C)[nH]c(C(=O)N/N=C/c2ccc(Br)cc2)c1C	-1.7	-0.8	26.3	39.2	49.9*	45.6*
S=c1nc(SCc2ccccc2)[nH]c2ccccc12	2.1	-3.2	36.0	12.0	49.4*	39.5*
COc1cc2c(C(=O)N3CCOCC3)c(CSc3ccccc3)n(C)c2cc1Br	0.4	-7.9	39.3	46.6	40.4*	29.7*
Cc1ccc2nc(CSc3nc(C)ccc3C#N)[nH]c2c1	-8.0	4.8	38.2	34.7	60.7*	48.1*
Cc1ccccc1N1C(=O)CC(Sc2nnc(-c3ccccc3)o2)C1=O (stereo unspecified)	36.4	26.5	32.7	31.1	44.2*	44.0*
N#Cc1ccc(NCC(=O)Nc2ccc(S(=O)(=O)N3CCCCC3)cc2)cc1	1.7	2.3	0.8	-4.1	5.8	.
COc1ccc(-c2nn(-c3ccccc3)cc2C(=O)N2CCN(C(=O)c3ccco3)CC2)cc1	6.7	18.3	8.4	7.6	16.2	.
CC(C)NC(=O)COc1coc(CN2CCN(C(=O)c3ccco3)CC2)cc1=O	192.7	-31.1	4.8	-6.6	6.5	.
O=C(NCC(=O)N1CCN(Cc2ccc3c(c2)OCO3)CC1)c1ccccc1F	-1.0	11.1	-13.9	11.2	96.8*	-11.4
CC(C)(C)c1ccc(C(=O)NC(=S)NCc2cccnc2)cc1	-1.7	9.2	37.8	45.3	40.8*	30.4*
O=[N+]([O-])c1ccc(N2N=C(c3ccccc3)CC2c2ccccc2O)cc1 (stereo unspecified)	-21.9	108.2*	12.9	8.6	41.6*	59.6*
COc1ccc(-n2nnnc2CNC(=O)C2CC(=O)N(c3ccc(Cl)cc3)C2)cc1 (stereo unspecified)	5.7	.	2.8	-8.4	-5.1	.
COc1ccc(-n2c(SCCNCCO)nc3sc4c(c3c2=O)CCCC4)cc1	-11.8	5.2	15.2	15.6	11.9	.
CCN(CC(=O)Nc1ccccc1OC)C(=O)CSCC(=O)Nc1ccc(OC)cc1	-2.3	6.9	1.1	-2.0	3.5	.
COc1ccc(C(=O)NC(Nc2ccccc2)C(Cl)(Cl)Cl)cc1 (stereo unspecified)	-3.4	5.5	27.9	13.3	49.7*	32.1*
COc1ccccc1CN1CCC(CNS(=O)(=O)c2cc(-c3cc(C)no3)ccc2OC)CC1	297.2	5.4	2.9	-6.0	-0.4	.
